Assay results taken from PubChem BioAssay AID1851 (National Center for Advancing Translational Sciences (NCATS), 2009).
Among all 16,000 compounds or so, about 5,800 (36%) were called active. Another 23% or so got no clear call; they are omitted. This is one part of the list. A number with no mark means an inactive call. Calls follow the shape of the dose curve; as a rule, active = well fitted curve in the direction sought with a large enough effect; inconclusive = small, poorly fitted or top-dose-only effect, or effect the other way; inactive = no such curve, though single readings can be large or run the other way.

Each molecule was assayed against Cytochrome P450 2C19 (Homo sapiens) (UniProt P33261) (assay: Cytochrome panel assay with activity outcomes). Details: recombinant CYP, pro-luciferin dealkylation, luminescence, p450-cyp2c19; series mostly up to 57.1 µM.
Cytochrome P450 2C19 (Homo sapiens), sequence (P33261 whole entry, looked up): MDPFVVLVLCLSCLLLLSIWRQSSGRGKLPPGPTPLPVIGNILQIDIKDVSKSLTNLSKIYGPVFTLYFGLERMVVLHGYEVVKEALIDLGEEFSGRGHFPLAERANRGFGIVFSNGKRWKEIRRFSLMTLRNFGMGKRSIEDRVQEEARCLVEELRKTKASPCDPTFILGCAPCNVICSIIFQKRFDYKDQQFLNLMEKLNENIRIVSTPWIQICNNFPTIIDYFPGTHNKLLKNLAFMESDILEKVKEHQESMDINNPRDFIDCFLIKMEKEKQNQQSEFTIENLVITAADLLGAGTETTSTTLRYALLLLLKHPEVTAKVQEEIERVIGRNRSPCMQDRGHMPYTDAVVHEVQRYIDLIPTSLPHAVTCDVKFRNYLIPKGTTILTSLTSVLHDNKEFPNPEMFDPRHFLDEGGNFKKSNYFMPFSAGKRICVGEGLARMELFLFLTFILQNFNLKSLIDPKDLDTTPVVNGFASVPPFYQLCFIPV
% is scaled to controls: 0 for no effect and ±100 for the full control effect.

| SMILES | AC50 | activity, negative = inhibition |
| --- | --- | --- |
| Clc1ccccc1-c1cncnc1NCc1cccs1 | 1.58 µM (active) |  |
| CCOc1cc(NC(=O)c2cccs2)c(OCC)cc1NC(=O)c1ccco1 | inactive |  |
| COc1ccc2[nH]cc(CCNc3ncncc3-c3ccc(C(=O)N(C)C)cc3)c2c1 | 10 µM (active) |  |
| COc1ccc(NC(=O)CSc2nncn2C)c([N+](=O)[O-])c1 | 31.6 µM (active) |  |
| CC(=O)N1CCC2(CCCN(C(c3ccccc3)c3ccccc3)C2)CC1 | 15.8 µM (active) |  |
| N[C@H](C(=O)O)[C@@H](O)c1cnc[nH]1 |  | -17.9% [at 11.4 µM] |
| CC(C)NC[C@H](O)c1cc(O)cc(O)c1 | inactive |  |
| O=C(Nc1nccs1)C1Cc2ccccc2CN1S(=O)(=O)c1ccc(F)cc1 (stereo not given) | 0.891 µM (active) |  |
| N[C@@H](CO)C(=O)NNCc1ccc(O)c(O)c1O | inactive |  |
| COc1ccc(S(=O)(=O)Nc2ccc(F)cc2)c(C)c1C | 0.0891 µM (active) |  |
| COc1ccccc1CNc1cc(-c2ccc(C(=O)N(C)C)cc2)ncn1 | inactive |  |
| Cc1cccc(C)c1OCC(O)CNC(C)(C)C (stereo not given) | inactive |  |
| CCc1nnc2sc(-c3ccc(NC(=O)c4ccco4)cc3)nn12 | 28.2 µM (active) |  |
| Cn1c(-c2ccccc2)cnc1N | inactive |  |
| COCCn1c(=O)c(-c2ccc(F)cc2)nc2cnc(Oc3ccccc3)nc21 | inactive |  |
| COc1ccccc1CN1CCC2(CC1)CCN(C(=O)c1c(C)noc1C)CC2 | inactive |  |
| CCOC(=O)N/N=C/c1ccc(C)o1 | inactive |  |
| CCOc1ccc(Cl)cc1CNCCNCC(C)O (stereo not given) | inactive |  |
| CN1CCN(c2ncncc2-c2ccc(N(C)C)cc2)CC1 | 10 µM (active) |  |
| Cc1cc(-c2n[nH]c(=S)o2)c(C)n1-c1ccccc1 | inactive |  |
| CCC1=NN(C(=O)CCc2ccccc2)C(O)(C(F)(F)F)C1 (stereo not given) | 0.224 µM (active) |  |
| CC1CCCC(C)N1C(=O)C1CC(c2ccc(F)cc2)=NO1 (stereo not given) | 17.8 µM (active) |  |
| O=C(CSc1ccc(C(F)(F)F)cc1[N+](=O)[O-])Nc1ccccc1 | 0.891 µM (active) |  |
| CCOC(=O)C1CCN(c2c(NCc3ccc(C(=O)NCCC(C)C)cc3)c(=O)c2=O)CC1 | 3.16 µM (active) |  |

| SMILES | AC50 | activity, negative = inhibition |
| --- | --- | --- |
| Cc1cc(C)n(-c2nc3ccccc3c(=O)n2OCc2ccc(Cl)cc2)n1 | 0.398 µM (active) |  |
| CCC(C)NC(=O)c1ccccc1NC(=O)Nc1ccccc1 (stereo not given) | 10 µM (active) |  |
| C/C(=N\N=C1\NC(=O)CC(C(=O)O)S1)c1cccs1 (stereo not given) | inactive |  |
| CCNc1ncc2nc(-c3ccc(OC)cc3)c(=O)n(CCOC)c2n1 | inactive |  |
| Cc1ccccc1S(=O)(=O)Oc1ccccc1C(=O)Oc1ccccc1 | 1.78 µM (active) |  |
| O=C(CCOc1ccccc1)Nc1ccccc1 | 3.55 µM (active) |  |
| Oc1ccc2ccccc2c1Cc1c(O)ccc2ccccc12 | 0.316 µM (active) |  |
| COc1ccc(CNC(=O)C2CSC(=O)C2)cc1 (stereo not given) | inactive |  |
| CC(=O)OCC1=C(C(=O)O)N2C(=O)[C@@H](NC(=O)Cc3cccs3)[C@@H]2SC1 | inactive |  |
| O=C(Nc1cccc(-c2cn3cccnc3n2)c1)c1ccco1 | inactive |  |
| Cc1ccc2nc(NC(=O)CSCC(=O)OCC(=O)c3ccc(Br)cc3)sc2c1 | 8.91 µM (active) |  |
| N#Cc1cccc(-c2nc(NCc3cccs3)c3ccccc3n2)c1 | inactive |  |
| O=c1cnc2cnc(Nc3ccccc3)nc2n1CCc1ccccc1 | 2 µM (active) |  |
| Cc1c(C)n(C)c2ccc(C(=O)Nc3cccc4ccccc34)cc12 | 3.55 µM (active) |  |
| O=C(CCNS(=O)(=O)c1ccc2c(c1)CCC(=O)N2)NCc1ccc2c(c1)OCO2 | inactive |  |
| O=C(O)c1cccnc1Nc1cccc(C(F)(F)F)c1 | inactive |  |
| CCOC(=O)Cc1csc(NC(=O)c2ccc(Cl)nc2)n1 | 10 µM (active) |  |
| O=C(c1cc(C(F)(F)F)cc(C(F)(F)F)c1)N1CCC[C@@]2(CCN(c3ccccn3)C2)C1 | inactive |  |
| CCOc1cc(/C=C2/SC(=O)N(CC(=O)N3CCc4ccccc4C3)C2=O)ccc1OCC(=O)O | inactive |  |
| CC(=O)N1CCN(C(=O)CC2OC(=O)c3ccccc32)CC1 (stereo not given) | 1.78 µM (active) |  |
| O=c1onc2n1-c1cc(Br)ccc1OC2 | inactive |  |
| COc1cc(-c2nnc(SCC(=O)Nc3ccc4c(c3)OCCO4)o2)cc(OC)c1OC | 11.2 µM (active) |  |
| O=C(Nc1ccccc1)C(Cc1ccccc1)NC(=O)C12CC3CC(CC(C3)C1)C2 (stereo not given) | inactive |  |
| CC(=O)OCC(=O)[C@@]1(O)CC[C@@H]2[C@H]3CCC4=CC(=O)C=C[C@]4(C)[C@]3(F)[C@@H](O)C[C@@]21C |  | -2.19% [at 25.6 µM] |

| SMILES | AC50 | activity, negative = inhibition |
| --- | --- | --- |
| CCOc1cc(CC(=O)N[C@@H](CC(C)C)c2ccccc2N2CCCCC2)ccc1C(=O)O |  | 18.6% [at 25.6 µM] |
| O=C(c1cc(C(F)(F)F)cc(C(F)(F)F)c1)N1CCC2(CCN(Cc3ccccc3)CC2)CC1 | inactive |  |
| N#CCCn1c(=O)c(-c2cccs2)nc2cnc(OCc3ccccc3)nc21 | inactive |  |
| COc1ccccc1CCn1c(=O)c(-c2cn(C)c3ccccc23)nc2cncnc21 | 0.316 µM (active) |  |
| CCn1c(SCC(=O)Nc2nc3ccc(C)cc3s2)nc2c(c1=O)SC(C)C2 (stereo not given) | 2.82 µM (active) |  |
| Cc1ccc(S(=O)(=O)NCCSc2nnnn2C)cc1 | 5.01 µM (active) |  |
| O=C(Nc1c(C(=O)N2CCCCC2)cnn1-c1ccccc1)c1ccco1 | inactive |  |
| COc1ccc(NC(=O)NCc2cccn2C)c(OC)c1 | 6.31 µM (active) |  |
| O=C(NC12CC3CC(CC(C3)C1)C2)c1ccc(COc2ccc(Cl)cc2[N+](=O)[O-])o1 | 3.55 µM (active) |  |
| CC(=O)Nc1nnc(S(N)(=O)=O)s1 | inactive |  |
| CNCC[C@H](Oc1ccccc1OC)c1ccccc1 | inactive |  |
| COC(=O)Cn1c(=N)n(CCN2CCCCC2)c2ccccc21 | inactive |  |
| CCCCOc1ccc(CC(=O)NO)cc1 |  | -1.35% [at 25.6 µM] |
| Fc1ccccc1NC(=S)NCCc1ccccc1 | 3.16 µM (active) |  |
| CN(C)Cc1ccccc1-c1cncnc1NC1CC1 | inactive |  |
| CN(Cc1ccco1)c1ncnc2ccc(-c3ccccc3C(F)(F)F)cc12 | 3.16 µM (active) |  |
| CCCNC(=O)c1c(C)cc(=O)oc1C | inactive |  |
| N#Cc1cccc(-c2nccc(-n3ccnc3)n2)c1 | 7.94 µM (active) |  |
| C/C(=N\OC(=O)NC1CCCCC1)c1sc(-c2ccccc2)nc1C | 5.62 µM (active) |  |
| Cc1cccc(NS(=O)(=O)c2c(C)n[nH]c2C)c1 | 7.08 µM (active) |  |
| CN(C)S(=O)(=O)Oc1ccsc1C(=O)Nc1ccc(Cl)cc1 | 0.891 µM (active) |  |
| CN(C)CCn1nnnc1SCC1=C(C(=O)O)N2C(=O)[C@@H](NC(=O)Cc3csc(N)n3)[C@@H]2SC1 | inactive |  |
| CN(CC(=O)O)Cc1c(O)c(Cl)cc(Cl)c1Cl |  | 40.6% [at 11.4 µM] |
| Cc1cccc(C)c1NC(=O)CS(=O)CC(=O)NCCCc1ccccc1 (stereo not given) | inactive |  |

| SMILES | AC50 | activity, negative = inhibition |
| --- | --- | --- |
| Cc1ccc(CNC(=O)Cn2cncn2)cc1 | 7.94 µM (active) |  |
| c1ccc(CN(CC2=NCCN2)c2ccccc2)cc1 | inactive |  |
| CCOC(=O)CSC1=C(C#N)C(c2sccc2C)C(C(C)=O)=C(C)N1 (stereo not given) | 1.78 µM (active) |  |
| CN(C)c1ncc2nc(-c3ccc(Cl)cc3)c(=O)n(C[C@H]3CCCO3)c2n1 | inactive |  |
| Cc1nn(C(C)(C)C)c(OC(=O)c2ccco2)c1Sc1ccccc1 | 7.08 µM (active) |  |
| CN(C)c1ncc2ncc(=O)n(Cc3ccc(F)cc3)c2n1 | 3.16 µM (active) |  |
| c1ccc2c(c1)ncn2-c1ccc(-c2ccnc(-c3ccncc3)n2)cc1 | 0.2 µM (active) |  |
| c1csc(CNc2nc(-c3ccc4c(c3)OCO4)nc3ccccc23)c1 | 3.16 µM (active) |  |
| Cc1nc(SC2CC(=O)N(c3ccc([N+](=O)[O-])cc3)C2=O)nc2c1CCCC2 (stereo not given) | 4.47 µM (active) |  |
| CC(=O)N[C@H](c1ccccc1)[C@@]1(C)C[C@@H]1[C@@H](C)C(=O)Nc1ccc2ccccc2c1 | 5.01 µM (active) |  |
| CC(=O)Oc1ccc2ccccc2c1C(NC(=O)Cc1ccccc1)c1ccc(Cl)cc1 (stereo not given) | 1.26 µM (active) |  |
| Cc1noc(NS(=O)(=O)c2ccc(NC(=O)c3ccc(Br)o3)cc2)c1C | inactive |  |
| COc1ccc(-c2cc(C(F)(F)F)nc(N3CCCCC3)n2)cc1OC | 3.16 µM (active) |  |
| CCCn1c(C)nc2c(c1=O)c1nc3ccccc3nc1n2CCC1=CCCCC1 | 8.91 µM (active) |  |
| O=C(NCc1ccccc1)c1ccc2c(c1)C(=O)N(CC1CCCO1)C2=O (stereo not given) | inactive |  |
| O=C(Nc1ccccc1[N+](=O)[O-])C1C(c2ccccc2)=C1c1ccccc1 | 2.51 µM (active) |  |
| CCNc1ncc2nc(C)c(=O)n(C)c2n1 | inactive |  |
| Cc1ccc(OCCCC(=O)Nc2ccccc2C(F)(F)F)cc1 | 6.31 µM (active) |  |
| N#CCCn1c(=O)c(-c2cccc(C#N)c2)nc2cnc(Oc3cccc(Cl)c3)nc21 | inactive |  |
| CN(C)CCNC(=O)Cn1nc(-c2ccc(Cl)cc2)ccc1=O | inactive |  |
| CC(/C=N/NC(=O)c1cccc([N+](=O)[O-])c1)=C\c1ccccc1 | inactive |  |
| C[C@@H]1O[C@H](O[C@@H]2[C@@H](Oc3cc(O)c4c(c3)O[C@H](c3ccc(O)cc3)CC4=O)O[C@@H](CO)[C@@H](O)[C@H]2O)[C@@H](O)[C@H](O)[C@@H]1O |  | -34.9% [at 25.6 µM] |
| COc1ccccc1CNC(=O)C/C(C)=N/NC(=O)Cc1ccccc1 | inactive |  |
